Shown are actives, neighbours in structure and some others; about 1.6% of the full set was active somewhere.
KCNQ2 enhance: enhances the rat KCNQ2 potassium channel | O88943 | CHO-K1 KCNQ2, FluxOR thallium flux fluorescence; stronger effect = higher value | B-score at 10 µM | hit rate 0.54% among 310,000 | AID 2239;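 active means fluorescence ratio B-score at least 3 SD of library B-scores, with initial fluorescence B-score within 3 of them, cut at about 5.3 in these data; same plate scores as AID 2156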;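 further: B-score of peak minus minimum over baseline fluorescence ratio after K+ and Tl+ stimulus; positive B-score means potentiation of KCNQ2 with more thallium influx and brighter signal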
Target sequence (O88943 whole entry, looked up): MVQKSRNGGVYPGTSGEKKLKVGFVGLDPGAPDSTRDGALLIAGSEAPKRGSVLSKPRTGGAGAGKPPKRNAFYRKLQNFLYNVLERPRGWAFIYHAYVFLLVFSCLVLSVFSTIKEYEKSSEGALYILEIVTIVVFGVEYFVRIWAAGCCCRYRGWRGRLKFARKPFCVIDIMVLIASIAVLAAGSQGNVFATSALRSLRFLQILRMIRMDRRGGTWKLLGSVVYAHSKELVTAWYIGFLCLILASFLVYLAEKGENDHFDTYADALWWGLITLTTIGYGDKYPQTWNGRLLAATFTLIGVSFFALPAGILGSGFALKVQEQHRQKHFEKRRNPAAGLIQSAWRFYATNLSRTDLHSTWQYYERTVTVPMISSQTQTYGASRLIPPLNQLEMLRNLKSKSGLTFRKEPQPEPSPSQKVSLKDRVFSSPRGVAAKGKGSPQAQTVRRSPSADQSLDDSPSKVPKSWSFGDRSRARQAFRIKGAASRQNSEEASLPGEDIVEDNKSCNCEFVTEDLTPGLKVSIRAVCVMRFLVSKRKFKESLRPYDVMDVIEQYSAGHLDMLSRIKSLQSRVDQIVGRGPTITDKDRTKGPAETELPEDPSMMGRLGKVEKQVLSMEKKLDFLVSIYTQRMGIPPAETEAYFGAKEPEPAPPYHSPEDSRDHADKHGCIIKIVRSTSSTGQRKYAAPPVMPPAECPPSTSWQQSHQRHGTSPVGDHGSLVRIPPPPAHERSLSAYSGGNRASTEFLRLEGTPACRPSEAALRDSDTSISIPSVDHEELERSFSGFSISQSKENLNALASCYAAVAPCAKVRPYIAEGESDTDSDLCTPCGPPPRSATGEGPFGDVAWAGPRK
KCNQ2 inh: blocks the rat KCNQ2 potassium channel | O88943 | hit rate 1.1% among 310,000 | AID 2156 | B-score at 10 µM | CHO-K1 KCNQ2, FluxOR thallium flux, 20 min; stronger effect = lower value;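 active means fluorescence ratio B-score at most minus 3 library SDs, with starting brightness B-score within 2 library SDs, cut at about -5.5 in these data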
A number is an active result.

For S=C(NCCCN1CCOCC1)N1CCN(c2nc(-c3ccc(Cl)cc3)cs2)CC1 the results were KCNQ2 inh inactive.
Screening Cc1sc(NC(=O)c2ccco2)c(C(=O)c2ccc(Cl)cc2)c1C returned KCNQ2 inh inactive.
For COc1cc(NS(=O)(=O)c2c(C)oc3c(F)c(F)c(F)c(F)c23)cc(OC)c1OC the results were KCNQ2 enhance inactive and KCNQ2 inh -6.65.
For CN1CCN(NC(=O)/C=C/c2cccc([N+](=O)[O-])c2)CC1 the results were KCNQ2 enhance inactive and KCNQ2 inh inactive.
For COc1ccc(/C=N/N2CCN(c3ccccc3OC)CC2)cc1Br the results were KCNQ2 inh inactive.
For CC(=O)NCCOc1cccc2ccccc12 the results were KCNQ2 enhance inactive and KCNQ2 inh inactive.
`CC1(C)C2CCC1(CS(=O)(=O)NCc1ccc(Cl)cc1Cl)C(=O)C2` (configuration not stated) gave KCNQ2 enhance inactive and KCNQ2 inh -5.9.
For S=C(Nc1ccc(Oc2ccccc2)cc1)N(CCCN1CCOCC1)Cc1ccccn1 the results were KCNQ2 inh inactive.
For O=C(COc1coc(CN2CCc3ccccc3C2)cc1=O)Nc1cccc([N+](=O)[O-])c1 the results were KCNQ2 enhance inactive and KCNQ2 inh inactive.
For O=C(CN1C(=O)CC(c2ccccc2)=Nc2ccccc21)NCc1ccccc1 the results were KCNQ2 enhance inactive and KCNQ2 inh -5.57.
For CC(=O)c1c(N2CCOCC2)nc2ccc(Cl)cc2c1-c1ccccc1 the results were KCNQ2 inh inactive.
`CCn1ccnc1CNC(=O)c1ccc2oc(CCCc3ccccc3)nc2c1` gave KCNQ2 enhance inactive and KCNQ2 inh inactive.
`COc1ccccc1NS(=O)(=O)c1cc(C(=O)NCc2ccco2)ccc1C` gave KCNQ2 inh inactive.
For CCOc1ccc(NS(=O)(=O)c2ccc(NC(C)=O)c(OC)c2)cc1 the results were KCNQ2 inh inactive.
For O=C(COC(=O)CC(c1ccccc1)c1ccccc1)Nc1ccc(F)c(F)c1 the results were KCNQ2 enhance inactive and KCNQ2 inh -8.1.
Screening C=CCn1c(COc2ccccc2)nnc1SC(C)C(=O)N/N=C/c1cc(Cl)ccc1O (configuration not stated) returned KCNQ2 enhance inactive and KCNQ2 inh -7.6.
`Cc1cccc(-n2c(SCC(N)=O)nc3c(c2=O)C2(CCCC2)Cc2ccccc2-3)c1` gave KCNQ2 enhance inactive and KCNQ2 inh -6.8.
Screening Cc1ccc(-c2csc3ncn(-n4c(C)ccc4C)c(=O)c23)o1 returned KCNQ2 enhance inactive and KCNQ2 inh -6.6.
`O=C(NC(=S)Nc1ccc(CN2CCCCC2)cc1)c1cccc(OCc2ccccc2)c1` gave KCNQ2 enhance inactive and KCNQ2 inh -6.05.
O=C(Nc1ccc(F)cc1)c1sccc1SCc1cccc(C(F)(F)F)c1 was read as KCNQ2 inh inactive.
COc1ccc(CN(C)C(=O)c2sccc2-c2ccccc2)c(OC)c1 was read as KCNQ2 inh inactive.
COC(=O)COc1ccc(S(=O)(=O)NCc2ccc3c(c2)OCO3)cc1 was read as KCNQ2 inh inactive.
COc1ccc(OC)c(C(=O)NC(CC(N)=O)c2ccc(NC(C)C)c([N+](=O)[O-])c2)c1 (configuration not stated) was read as KCNQ2 enhance inactive and KCNQ2 inh -9.6.
For COc1ccc(-n2c(C)cc(/C=C3\SC(=S)NC3=O)c2C)cc1 the results were KCNQ2 inh inactive.
For O=C(C1=C[C@@H](c2ccccc2)C[C@@H](OCc2ccc(CO)cc2)O1)N1CCN(Cc2ccc3c(c2)OCO3)CC1 the results were KCNQ2 enhance inactive and KCNQ2 inh -5.8.
Screening Cc1cccc(N/N=C/c2ccccc2O)c1 returned KCNQ2 inh inactive.
Screening CN1CCN(S(=O)(=O)c2ccc(Br)s2)CC1 returned KCNQ2 enhance inactive and KCNQ2 inh inactive.
Screening CC(C)Cc1nc(N2CCN(C(=O)C(C)C)CC2)c(C#N)c2c1CCC2 returned KCNQ2 enhance inactive and KCNQ2 inh -6.5.
`Cc1ccc(S(=O)(=O)NCCSc2nnnn2-c2cc(C)ccc2C)cc1` gave KCNQ2 enhance inactive and KCNQ2 inh inactive.
CCCC(=O)N1CCN(c2ccc(NC(=S)NC(=O)CC)cc2)CC1 was read as KCNQ2 inh inactive.
For C=CCc1cccc(/C=N/NC(=O)c2ccccc2Br)c1O the results were KCNQ2 enhance 9.59 and KCNQ2 inh inactive.
For COC(=O)c1ccc(S(=O)(=O)NCc2ccccn2)n1C the results were KCNQ2 enhance inactive and KCNQ2 inh inactive.
For COc1cccc(NS(=O)(=O)CC23CCC(CC2=O)C3(C)C)c1 (configuration not stated) the results were KCNQ2 inh inactive.
`CCn1c(=O)n(CCOC)c(=O)c2c3c(sc21)CCCC3` gave KCNQ2 enhance inactive and KCNQ2 inh inactive.
Screening CN(C)CCN(C(=O)c1ccc2c(c1)CCCC2)c1nc2cc3c(cc2s1)OCCO3 returned KCNQ2 enhance inactive and KCNQ2 inh -7.8.
Screening CC(C)(C)OC(=O)NCCCCCc1nnc(SCc2cccc(F)c2)o1 returned KCNQ2 inh inactive.
Screening O=c1c2c(nc(NCCO)n1CC1CCCCC1)-c1ccccc1CC21CCCC1 returned KCNQ2 enhance inactive and KCNQ2 inh -8.8.
For CC(C)(C)n1nnnc1C(c1cccs1)N(Cc1cccnc1)Cc1ccccc1Cl (configuration not stated) the results were KCNQ2 enhance inactive and KCNQ2 inh -6.18.
COCCCNC(=O)CCCN1C(=O)c2cccnc2Sc2ccccc21 was read as KCNQ2 enhance inactive and KCNQ2 inh inactive.
`CN1CCN(NC(=S)NC2CCCCC2)CC1` gave KCNQ2 enhance inactive and KCNQ2 inh inactive.
`O=C(/C=C/c1cccnc1)c1ccc(O)cc1` gave KCNQ2 inh inactive.
Screening Cc1onc(-c2ccc(Cl)cc2)c1-c1ccnc(SCC(=O)Nc2ccc(C(C)C)cc2)n1 returned KCNQ2 enhance inactive and KCNQ2 inh -5.6.
`COc1ccc(-c2cn(-c3ccc(OC)cc3)c3[n+]2-c2ccccc2CC3)cc1` gave KCNQ2 inh inactive.
Screening CN(C)c1ccc(C2OC(=O)C(C)(C)C(=O)C2(C)C)cc1 (configuration not stated) returned KCNQ2 inh inactive.
Screening CCCCCCOC(=O)C(C#N)c1nc2ccccc2nc1N1CCN(C)CC1 (configuration not stated) returned KCNQ2 enhance inactive and KCNQ2 inh -5.7.
For O=C(NCC(c1ccco1)N1CCc2ccccc2C1)c1ccccc1Br (configuration not stated) the results were KCNQ2 inh inactive.
`CCn1c(=O)n(CC)c2cc(N3CCCC3)c(NC(=O)c3cccc(C)c3)cc21` gave KCNQ2 inh inactive.
`N#Cc1ccccc1N=C1CCCN1Cc1ccccc1` gave KCNQ2 inh inactive.
O=C(c1ccc(F)cc1)N1CCN(c2cc(N3CCCCC3)c(F)cc2[N+](=O)[O-])CC1 was read as KCNQ2 inh inactive.
CCc1nn2cc(C(=O)c3cc(Cl)ccc3O)cnc2c1-c1ccc(F)cc1 was read as KCNQ2 enhance inactive and KCNQ2 inh -5.6.
`c1ccc(C2CC(c3ccccc3)C(c3ccccc3)N2)cc1` (configuration not stated) gave KCNQ2 inh inactive.
Screening O=C(CSc1nnc(-c2cccnc2)n1Cc1ccco1)c1ccc2ccccc2c1 returned KCNQ2 inh inactive.

Source: PubChem BioAssay (Johns Hopkins Ion Channel Center)
